Compounds with a hit are over-represented: about 6.6% of the library has one in this group of screens.
TGFb SMAD3 inh: inhibitors of TGF-b signaling; HepG2 CAGA-GFP TGF-b/SMAD3 reporter, GFP fluorescence, 18 h; TGF-beta stimulated, 500 pg/mL final; hit rate 1.2% among 410,000; Potency, µM (titrated, usually from 46.1 µM), usual class: inhibitors; note: nearly all actives have a fitted effect of over 65% in size
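HEPG2 CAGA-GFP cells (1000/well, DMEM with 1% FBS) were pre-incubated 2 h at 37 degrees C, given compound by pin tool, then stimulated with TGF-beta at 500 pg/mL final for 18 h before per-cell GFP fluorescence imaging.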
KB-V1 cytotox: KB-V1 MDR subline cytotoxicity; KB-V1 MDR cells viability, CellTiter-Glo, 72 h; Potency, µM (doses to about 46.1 µM), most hits filed as cytotoxic; hit rate 3.4% among 400,000; AID 1347076; note: nearly all actives have a fitted effect of over 60% in size
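In this primary screen, KB-V1 cells overexpressing P-gp are incubated with library compounds (lowest to highest concentration) for 72 h at 37 degrees C before a luminescent ATP viability read.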
HT1080-NT tox: kills 2HG-producing HT-1080-NT fibrosarcoma cells; HT-1080-NT fibrosarcoma viability, CellTiter-Glo ATP luminescence, 48 h; Potency, µM (highest dose often 46.1 µM), hits mostly cytotoxic; hit rate 1.6% among 360,000; AID 686970;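 note: NT is the 2HG producing partner of a matched IDH1 knockdown line; nearly all actives have a fitted effect of over 55% in size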
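Luminescent CellTiter-Glo readout after 48 hours of compound exposure at 37 degrees C defined viability of HT-1080-NT cells. Activity was normalized to DMSO wells and cell-free media wells; concentration-response curves were fitted and assigned curve classes.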
KB-3-1 tox: KB-3-1 parental cell cytotoxicity. KB-3-1 viability, CellTiter-Glo ATP luminescence, 72 h. Potency, µM (top dose mostly 46.1 µM), usual class: cytotoxic. hit rate 1.4% among 400,000. AID 1347075; note: nearly all actives have a fitted effect of over 60% in size
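72 h, 37 °C compound treatment of KB-3-1 parental cells; CellTiter-Glo added, 10 min, luminescence read. Data corrected against DMSO-only plates and normalized before curve fitting.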
HT1080 IDH1KD tx: toxicity to HT-1080 IDH1 knockdown cells (counter line); Potency, µM (titrated, usually from 46.1 µM), actives largely listed as cytotoxic; HT-1080 IDH1 knockdown viability, ATP luminescence, 48 h; hit rate 2% among 360,000
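In this qHTS, HT-1080 cells depleted of IDH1 are exposed for 48 h at 37 °C to compound titrations. Toxicity is scored from CellTiter-Glo luminescence, with DMSO as full viability and medium alone as none.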
HepG2 viability: counter-screen for TGF-b inhibitors: cytotoxicity in HepG2 cells | HepG2 CAGA-GFP viability, ATP luminescence, 18 h | hit rate 0.76% among 410,000 | Potency, µM (doses to about 46.1 µM), most hits filed as cytotoxic | AID 588856
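HepG2 CAGA-GFP cells (1000/well, DMEM with 1% FBS) received compound, then TGF-beta at 500 pg/mL final, and were incubated 18 hours at 37 degrees C. Viability was read by CellTiter-Glo luminescence. Media-only wells were set as complete cell-killing and DMSO as no toxicity.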
Numbers stand for hits; - = inactive; ? = inconclusive; . = not tested or not shown. Calls come from the whole dose curve; as a rule, active = well fitted curve in the direction sought with a large enough effect; inconclusive = small, poorly fitted or top-dose-only effect, or another doubt; inactive = no such curve, though single readings can be large; an effect the other way counts as inactive or inconclusive.

SMILES	TGFb SMAD3 inh	KB-V1 cytotox	HT1080-NT tox	KB-3-1 tox	HT1080 IDH1KD tx	HepG2 viability
O=C(Nc1cccc(Cl)c1)Nc1ccc(Br)cc1F	?	20.6µM	-	16.4µM	-	-
CC(C)COC(=O)N1C(COCc2ccccc2)CCC=CS1(=O)=O (configuration not stated)	?	.	.	.	.	-
CSCCC(NS(=O)(=O)c1ccc(Cl)cc1)C(=O)O (configuration not stated)	-	-	-	-	-	-
c1ccc(OCc2nnc3sc(C4COc5ccccc5O4)nn23)cc1 (configuration not stated)	-	-	-	-	-	-
COc1ccccc1N(CC(=O)Nc1ccc2c(c1)OCO2)S(=O)(=O)c1ccc(C)cc1	?	-	.	-	.	-
O=c1[nH]c2ccc(NCc3ccc(-c4ccccc4F)o3)cc2[nH]1	-	-	.	-	.	-
CCOc1cc(C(=O)NCCc2csc(-c3ccc(C)cc3)n2)cc(OCC)c1OCC	?	.	.	.	.	-
O=c1oc2cc(Oc3ccc(C(F)(F)F)cc3[N+](=O)[O-])ccc2c2c1CCC2	-	21µM	-	-	-	-
Cc1ccc(NC(=O)N2CCCN(Cc3ccc(F)cc3)C2)cc1C	-	?	14.6µM	?	16.4µM	-
COc1ccccc1CN(Cc1nc2ccccc2c(=O)[nH]1)C(=O)Nc1ccc(C)cc1	-	21µM	-	-	-	-
O=C(N/N=C/c1cccs1)c1n[nH]c2c1CCC2	-	?	7.3µM	5.8µM	6.5µM	-
COc1ccc(C(C(=O)NC2CCCC2)N(C(=O)c2ccoc2C)c2ccc(C)cc2)cc1 (configuration not stated)	?	-	-	-	-	-
O=[N+]([O-])c1ccc(CN2CC(N3CCC(Cc4ccccc4)CC3)CS2(=O)=O)cc1 (configuration not stated)	?	-	-	-	-	-
COc1ccc(NS(=O)(=O)c2ccc(N3CCOCC3)c(N)c2)cc1	-	18µM	-	?	-	-
O=S1(=O)CCOC[C@H](CC2CCCCC2)N1Cc1cccc(Cl)c1	15.8µM	?	-	?	-	-
CCOC(=O)c1cc2c(C)n(-c3ccc(C)cc3)c(C)c2ccc1=O	?	5.8µM	-	21µM	-	-
CC(C)Cc1nc2sc3c(NCc4ccco4)ncnc3c2c2c1COC(C)(C)C2	-	-	-	-	-	-
CN1N=C(C(C)(C)C)CC1=O	?	-	?	-	18.4µM	-
Cc1cccc(CS(=O)(=O)CC2Nc3ccc(C(=O)NCc4ccccc4Cl)cc3NC2=O)c1 (configuration not stated)	?	.	.	.	.	-
COc1ccc(-c2c(C3C4C=CCCC4(C)C(=O)N3Cc3ccccc3)ccc3ccccc23)cc1OC (configuration not stated)	-	.	.	.	.	-
Cc1csc(SC(C)c2nc3scc(-c4ccccc4)c3c(=O)[nH]2)n1 (configuration not stated)	?	9.2µM	-	?	-	-
CC(C)CC(N)c1csc(Nc2ccc(C(=O)NCCO)cc2)n1 (configuration not stated)	-	-	?	-	-	-
COc1ccc(NC(=O)CCn2nc(-c3ccccc3OC)c3c(C)cc(C)nc32)cc1	?	.	.	.	.	-
Oc1cc(NCc2ccc(Cl)cc2)cc2cccnc12	-	-	.	16µM	.	-
CCCCNc1cc(NC(C)=O)cc2cc(OC)c(OC)cc12	10µM	-	-	-	-	-
Cc1cccc(NC(=S)NCC23C=CC(O2)C2C(=O)N(c4ccc(Cl)cc4)C(=O)C23)c1 (configuration not stated)	-	?	-	-	-	-
Cc1ccccc1CNC(=O)C1CCN(c2nnc(C)c3c(C)n(-c4ccccc4)nc23)CC1	-	.	.	.	.	-
O=C(/C=C/Nc1ccccc1)c1ccccc1	-	-	-	-	-	-

High-throughput results (PubChem BioAssay)
